The results in this text go back to publication PMC4336329 (PLoS ONE, 2015).

Molecules are shown by their SMILES. About 14,000 (4.5%) of roughly 310,000 compounds showed an effect of 50% or more. The effect is printed as a negative number. This excerpt belongs to a sample that is enriched for strong results.
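Also: peak tail current of the secondary pulse compared with the same well before compound.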

Chain of human ether-à-go-go-related gene (hERG) potassium channel (Q12809 whole entry, looked up): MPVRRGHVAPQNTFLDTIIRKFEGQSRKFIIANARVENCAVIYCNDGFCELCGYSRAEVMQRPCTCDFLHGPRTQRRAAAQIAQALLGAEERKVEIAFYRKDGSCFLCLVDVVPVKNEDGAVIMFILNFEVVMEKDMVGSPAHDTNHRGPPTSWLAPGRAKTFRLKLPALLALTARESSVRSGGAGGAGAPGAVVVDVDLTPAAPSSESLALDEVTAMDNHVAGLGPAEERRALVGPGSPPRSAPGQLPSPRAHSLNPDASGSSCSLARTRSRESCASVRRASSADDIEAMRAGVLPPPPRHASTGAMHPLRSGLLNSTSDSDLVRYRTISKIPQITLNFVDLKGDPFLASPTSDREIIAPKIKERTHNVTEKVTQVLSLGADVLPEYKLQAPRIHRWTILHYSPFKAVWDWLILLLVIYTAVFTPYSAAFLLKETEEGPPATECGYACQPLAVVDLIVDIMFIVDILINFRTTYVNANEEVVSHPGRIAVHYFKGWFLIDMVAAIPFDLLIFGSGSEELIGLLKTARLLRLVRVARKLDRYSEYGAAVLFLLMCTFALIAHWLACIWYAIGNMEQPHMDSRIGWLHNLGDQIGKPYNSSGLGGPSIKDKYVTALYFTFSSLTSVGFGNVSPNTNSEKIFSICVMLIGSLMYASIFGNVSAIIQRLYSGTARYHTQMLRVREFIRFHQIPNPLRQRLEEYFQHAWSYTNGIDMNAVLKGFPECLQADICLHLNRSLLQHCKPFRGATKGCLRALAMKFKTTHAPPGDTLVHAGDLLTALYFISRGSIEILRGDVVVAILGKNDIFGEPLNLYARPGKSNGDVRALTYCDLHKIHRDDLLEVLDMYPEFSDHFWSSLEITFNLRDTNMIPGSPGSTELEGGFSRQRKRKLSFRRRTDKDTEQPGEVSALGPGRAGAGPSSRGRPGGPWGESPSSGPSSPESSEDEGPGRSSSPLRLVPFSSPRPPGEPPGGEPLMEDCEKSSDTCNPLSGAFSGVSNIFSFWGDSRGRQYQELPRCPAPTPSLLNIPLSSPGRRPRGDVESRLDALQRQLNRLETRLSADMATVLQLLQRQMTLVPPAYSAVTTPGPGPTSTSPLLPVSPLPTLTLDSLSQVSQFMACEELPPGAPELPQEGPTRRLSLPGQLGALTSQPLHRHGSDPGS

The assay concerns the target human ether-à-go-go-related gene (hERG) potassium channel (human, UniProt Q12809). The assay is described as follows: primary screen, population patch clamp on CHO cells stably expressing hERG; higher = less effect of the substance.
Consider `COc1ccc(NC(=O)Nc2nc3c(s2)CCCC3)cc1`, for which the “hERG current change (%, negative = inhibition) at 10uM” value is on record as -26.8%.
`C/C(CC(=O)NC(C)C)=N\NC(=O)C(c1ccccc1)c1ccccc1`: the “hERG current change (%, negative = inhibition) at 10uM” value is 9.95%.
On to `CSc1ncc(C(=O)Nc2ccccc2C)c(C)n1`, for which the “hERG current change (%, negative = inhibition) at 10uM” value worked out at 12.5%.
As to `CCCNC(=O)c1n[nH]c2c1CC(C(C)(C)CC)CC2` (stereo not shown), the “hERG current change (%, negative = inhibition) at 10uM” value is listed as 1.27%.
For the molecule `Cc1ccc(CN2CC(C(=O)O)CC2=O)cc1` (stereo not shown), the “hERG current change (%, negative = inhibition) at 10uM” value was 6.55%.
The same measure for `CSc1ccccc1NC(=O)COc1ccccc1C`: 6.39%; for `COc1ccc(C2=Nn3c([n+](C)c4ccccc43)SC2)cc1.[Br-]`: -44.2%.
As to `Cc1ccc(-n2nc3c(=O)n(C(C)C(=O)NCc4ccc5c(c4)OCO5)nc(C)c3c2C)cc1` (stereo not shown), the “hERG current change (%, negative = inhibition) at 10uM” value is on record as 1.78%.
Take `O=C(Nc1ccc2c(c1)OCCO2)C1CCN(C(=O)c2ccc(Cl)cc2)CC1`: the “hERG current change (%, negative = inhibition) at 10uM” value came to -12.5%.
With `O=C(NC(=S)Nc1ccc2ncccc2c1)c1ccccc1`, the “hERG current change (%, negative = inhibition) at 10uM” value is on record as 2.36%.
With `CCCn1c(N)c(C(c2ccc(C(=O)OC)cc2)N2CCN(c3ccccc3)CC2)c(=O)[nH]c1=O` (stereo not shown), the “hERG current change (%, negative = inhibition) at 10uM” value is reported as -9.93%.
Next, `O=C(Cn1c(C(=O)N2CCN(C3CCCCC3)CC2)cc2sccc21)c1ccccc1`: -70.7%.
Take `CC(C)CC(NC(N)=O)C(=O)NCCc1ccc(Cl)cc1Cl` (stereo not shown): the “hERG current change (%, negative = inhibition) at 10uM” value is reported as 3.07%.
Consider `CCCCCn1c(CN2CCN(c3cccc(Cl)c3)CC2)nc2c1c(=O)n(C)c(=O)n2C`, for which the “hERG current change (%, negative = inhibition) at 10uM” value was determined as -35.3%.
Consider `CCOC(=O)C1(CCOc2ccccc2)CCN(CC(O)CO)CC1` (stereo not shown), for which the “hERG current change (%, negative = inhibition) at 10uM” value is -26.9%.
For the molecule `COc1ccc(C(=O)N/N=C/c2ccc(OC)c(COc3ccccc3)c2)cc1`, the “hERG current change (%, negative = inhibition) at 10uM” value was found to be -26.1%.
Consider `COc1ccc(C(CCN2CCN(c3ccccc3)CC2)c2c(O)cc(OC)cc2OC)cc1` (stereo not shown), for which the “hERG current change (%, negative = inhibition) at 10uM” value was -30.5%.
The same measure for `O=S(=O)(Cc1ccccc1Cl)c1ncn[nH]1`: 14.2%; for `CCN(CC)CCOC(c1ccccc1)c1ccc(C)cc1.Cl` (stereo not shown): -73%; for `Cc1ccc(S(=O)(=O)N2CCN(Cc3nc4sc5c(c4c(=O)[nH]3)CCCC5)CC2)cc1`: -21.3%.
On to `O=C(Nc1ccccc1F)C(=O)c1cn(CC(=O)N2CCCCC2)c2ccccc12`, for which the “hERG current change (%, negative = inhibition) at 10uM” value is 13.8%.
Next, `COc1ccc(C2c3[nH]c4ccccc4c3CCN2CCCn2cccn2)cc1C` (stereo not shown): -38.9%.
Next, `COc1ccc(CNCc2cn(-c3cccc(F)c3)nc2-c2ccc(C)o2)cc1`: -55.5%; `CCCCCCn1cc(C(=O)OCC)c(=O)c2cc(F)c(F)cc21`: -52.6%; `CCOC(=O)c1cccc(NC(=O)c2c(O)[nH]c(=O)[nH]c2=O)c1`: -2.88%.
The same measure for `Cc1ccc(-n2c(/C=C/c3ccc4c(c3)OCO4)nc3ccccc3c2=O)cc1`: -50.4%.
Turning to `Cl.OC(COc1ccc(Cl)cc1)CN1CCC(Cc2ccccc2)CC1` (stereo not shown), the “hERG current change (%, negative = inhibition) at 10uM” value is listed as -81.4%.
For the molecule `Br.O=C(CN1C2=NCCN2c2ccccc21)C12CC3CC(CC(C3)C1)C2`, the “hERG current change (%, negative = inhibition) at 10uM” value is reported as -72.7%.
Next, `Cc1cc(C)nc(NC(=O)c2c(F)c(F)c(F)c(C(=O)Nc3cc(C)cc(C)n3)c2F)c1`: -8.14%; `CCC(C)(C)NCC(=O)Nc1ccc(OC(F)(F)F)cc1`: -32.7%; `CCOc1ccc(-n2ccnc2SCC(=O)N2CCCc3ccccc32)cc1`: -13.7%.
Regarding `Cl.O=C(COc1ccc(Cl)cc1)N(c1ccccc1Cl)C1CN2CCC1CC2` (stereo not shown), the “hERG current change (%, negative = inhibition) at 10uM” value is -50.5%.
Regarding `COC(=O)C1=C(c2ccc(S(C)(=O)=O)cc2)C[C@@H]2CC[C@H]1N2C(=O)N1CCCCC1`, the “hERG current change (%, negative = inhibition) at 10uM” value is listed as -1.44%.
Take `CCn1c(CCNC(=O)c2ccc(F)cc2)nc2ccccc21`: the “hERG current change (%, negative = inhibition) at 10uM” value is on record as -33.9%.
Take `C/C(=N/NC(=O)CCC(=O)Nc1ccc(Br)cc1)c1ccc(Br)cc1`: the “hERG current change (%, negative = inhibition) at 10uM” value is given as 12.7%.
Regarding `COc1ccc(-c2csc(NC(=O)c3ccc(S(=O)(=O)N4CCc5ccccc5C4)cc3)n2)c(OC)c1`, the “hERG current change (%, negative = inhibition) at 10uM” value is 23%.
For `COc1ccc(NC(=O)c2cccc([N+](=O)[O-])c2)cc1`, the “hERG current change (%, negative = inhibition) at 10uM” value is on record as 13%.
`Br.CCCCCCCCCn1c2c(c(=N)c3c1CCC3)CCC2`: the “hERG current change (%, negative = inhibition) at 10uM” value was -74.1%.
Regarding `CC(=O)N(C)C1(c2nnnn2CCOC(=O)Nc2cccc3ccccc23)CCCC1`, the “hERG current change (%, negative = inhibition) at 10uM” value was found to be 0.969%.
Next, `O=C1CC(c2ccccc2)CN1C(=O)c1cncc(Br)c1` (stereo not shown): 5.75%.
As for `CC(=O)Nc1cc(NC(C)=O)cc(-c2nc3ccccc3[nH]2)c1`, the “hERG current change (%, negative = inhibition) at 10uM” value was 3.84%.
As to `CSc1ccccc1NC(=O)c1cc(S(=O)(=O)N(C)C)ccc1N1CCCC1`, the “hERG current change (%, negative = inhibition) at 10uM” value was -54.7%.
As for `O=C(CCS(=O)CCC(=O)NCc1ccccc1)NCc1ccccc1`, the “hERG current change (%, negative = inhibition) at 10uM” value is recorded as 17.7%.
As for `COCCNC(=O)CCC1CCN(Cc2cccc(-c3ccc(C)o3)c2)CC1`, the “hERG current change (%, negative = inhibition) at 10uM” value is listed as -25.3%.
Turning to `O=C(c1cccc(NS(=O)(=O)c2ccc(F)c(F)c2)c1)N1CCN(Cc2ccccc2)CC1`, the “hERG current change (%, negative = inhibition) at 10uM” value is on record as -26.8%.
For the molecule `Cc1ccc(O)c(C2=Nc3ccccc3N=C(c3cccs3)C2)c1`, the “hERG current change (%, negative = inhibition) at 10uM” value is on record as 12%.
For `O=C(NCc1ccc(F)cc1)c1ccncc1`, the “hERG current change (%, negative = inhibition) at 10uM” value was determined as 13.7%.
On to `Cc1cc(Cl)ccc1OCC(=O)NC1CCCC1`, for which the “hERG current change (%, negative = inhibition) at 10uM” value is -22.2%.
The same measure for `Cc1cccc(-n2ncc3c(NCCCn4ccnc4)ncnc32)c1`: -16.5%; for `COCC(C)n1c(-c2ccc3c(c2)NC(=O)CO3)csc1=Nc1ccc(OC(F)F)cc1` (stereo not shown): 2.76%; for `COc1ccc(C(=O)C2CCCN(Cc3ccc4nonc4c3)C2)c(OC)c1` (stereo not shown): -66.7%.
Consider `CC1=CC(C)C2(COC(=O)Nc3ccccc3)COC(C)C1C2C` (stereo not shown), for which the “hERG current change (%, negative = inhibition) at 10uM” value is -3.03%.
For `CCCCCCCCN1C(=O)N(C)C(N(O)C(=O)NC)C1(C)C` (stereo not shown), the “hERG current change (%, negative = inhibition) at 10uM” value is recorded as 8.37%.
On to `CCCC(C(=O)OCCN(CC)CC)(c1ccccc1)c1ccccc1.Cl`, for which the “hERG current change (%, negative = inhibition) at 10uM” value was -53.9%.
Turning to `COc1cc2c(cc1OC)C1=C(C#N)CC/C(=N\S(=O)(=O)c3ccccc3)N1CC2`, the “hERG current change (%, negative = inhibition) at 10uM” value was found to be -33.1%.
Turning to `O=C(O)Cn1c2ccccc2c2ccccc21`, the “hERG current change (%, negative = inhibition) at 10uM” value is 30.5%.
Next, `Cc1ccc(C2CC(c3ccccc3)n3ncnc3N2)cc1` (stereo not shown): -1.18%.
Take `C=CCn1c(SCC(=O)NC2CCCC2)nc2c([nH]c3ccccc32)c1=O`: the “hERG current change (%, negative = inhibition) at 10uM” value is listed as -40.8%.
Turning to `CCCCCCCCCCC[N+](C)(C)CC/C=C1/c2ccccc2Sc2ccc(Cl)cc21.[Br-]`, the “hERG current change (%, negative = inhibition) at 10uM” value is -32.8%.
The same measure for `CCOc1ccc2nc(N3CCCC(C(=O)NCC4CCCO4)C3)sc2c1` (stereo not shown): -19.1%; for `O=C(CCN1C(=O)c2cccc3cccc(c23)C1=O)NCc1cccnc1`: -16.7%.
Regarding `CCOC(=O)c1ccc(P(=O)(c2ccccc2)c2ccccc2)cc1`, the “hERG current change (%, negative = inhibition) at 10uM” value was -18.2%.
Take `CCOC(=O)C1CCN(C(=O)c2sc3ncnc(N4CCC(C)CC4)c3c2C)CC1`: the “hERG current change (%, negative = inhibition) at 10uM” value is -73.2%.
In the case of `Cc1cc(N)n(Cc2cccs2)n1`, the “hERG current change (%, negative = inhibition) at 10uM” value is reported as -2.95%.
Turning to `CCN(CC1COc2ccccc2O1)C(=S)NC1CC2CCC1C2` (stereo not shown), the “hERG current change (%, negative = inhibition) at 10uM” value was 1.34%.
Regarding `COc1ccc(CC(=O)N2CCN=C2SCc2ccc([N+](=O)[O-])cc2)cc1`, the “hERG current change (%, negative = inhibition) at 10uM” value is listed as -52.2%.
With `COCCn1c(SCC(=O)Nc2ccc(Cl)cn2)nc2ccccc21`, the “hERG current change (%, negative = inhibition) at 10uM” value is -32.1%.
Next, `CC1(C)Cc2ccccc2-c2nnc(SCC(=O)N3CCN(c4ccccc4)CC3)n21`: -73.7%.
As for `O=C(Cn1c(=O)n(-c2cccc(Cl)c2)c(=O)n1CC(=O)N1CCCCC1)N1CCCCC1`, the “hERG current change (%, negative = inhibition) at 10uM” value was 4.64%.
Consider `Cc1cccc(NC(=O)C2CCCN(c3ncnc4c3nc3n4CCCCC3)C2)n1` (stereo not shown), for which the “hERG current change (%, negative = inhibition) at 10uM” value is listed as -54.2%.
Regarding `Cc1cc(F)ccc1S(=O)(=O)N1CCCCC1CCNC(=O)C(=O)NCc1ccccn1` (stereo not shown), the “hERG current change (%, negative = inhibition) at 10uM” value is -61.4%.
On to `c1coc(CNc2nc3ccccc3s2)c1`, for which the “hERG current change (%, negative = inhibition) at 10uM” value is on record as 11.1%.
As for `COC(=O)[C@@H]1[C@H]2C[C@H]3c4[nH]c5ccccc5c4CCN3C[C@@H]2CC[C@@H]1O.Cl`, the “hERG current change (%, negative = inhibition) at 10uM” value is -22%.
With `COc1ccc(-c2nn(-c3ccccc3)cc2CNCc2cccnc2)c(F)c1`, the “hERG current change (%, negative = inhibition) at 10uM” value turned out to be -28.1%.
As for `Cc1cccc(N(C)c2ncnc3onc(-c4ccc(F)cc4)c23)c1C`, the “hERG current change (%, negative = inhibition) at 10uM” value is on record as -8.28%.
Next, `C=CCNC(=O)CN1CCC(n2c(C)nc3cc(C(F)(F)F)ccc32)CC1`: -62.1%; `COc1ccc(OCC(O)CN2CCN(c3ccccc3)CC2)cc1.Cl` (stereo not shown): -39.2%; `O=C(NC1CC1)C1CCN(Cc2cnn(-c3ccccc3)c2-n2cccc2)CC1`: -23.5%.
Consider `CCN(Cc1ccccc1)C(=O)Cn1cnc2c1c(=O)n(C)c(=O)n2C`, for which the “hERG current change (%, negative = inhibition) at 10uM” value is -16.1%.
The same measure for `Cc1c(NC(=O)CN2C(=O)c3cccc4cccc2c34)c(=O)n(-c2ccccc2)n1C`: 4.55%; for `Cc1cc(N2CCN(C(=O)OC(C)(C)C)CC2)n2ncnc2n1`: -27.5%.
On to `CCCC(=O)Nc1cc(Cl)ccc1N1CCN(C(=O)CC)CC1`, for which the “hERG current change (%, negative = inhibition) at 10uM” value is given as -33.1%.
For `CCN(CC)CCOc1ccccc1OC.O=C(O)C(=O)O`, the “hERG current change (%, negative = inhibition) at 10uM” value was -11%.
Turning to `O=C(CCCOc1ccccc1)Nc1ccc(Br)cc1`, the “hERG current change (%, negative = inhibition) at 10uM” value amounted to 22.3%.
`Cc1ccc(N2CC(C(=O)OCc3ccccc3)CC2=O)cc1` (stereo not shown): the “hERG current change (%, negative = inhibition) at 10uM” value was determined as -15.6%.
